Test systems include T-47D breast; BT-549 breast; MDA-MB-435 melanoma; SW-620 colon; MCF7 breast; HCT-116 colon; HCC-2998 colon; KM12 colon.
Common to all, as to assay: NCI-60 one-dose screen, 48 h (100 = growth as untreated, 0 = no growth, -100 = all killed)
Details in all cases: 10 µM unless noted

The panel holds about 83,000 compounds, 20% with a hit somewhere; the sample as a whole holds those more often.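 Treatment: one concentration, 48 hours, 96-well format. Scoring: percent growth, with anything below 10 considered active.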 A number with no mark means an inactive call. Active and inactive are the calls of the source.

Experimental findings from PubChem BioAssay (NCI) are described below.

As for `Cc1ccc(NSc2ccccc2[N+](=O)[O-])cc1`, the growth is 27.3% with T-47D breast; 34.1% with BT-549 breast; -26.2% (active) with MDA-MB-435 melanoma; 26.9% in the test on SW-620 colon; 30.4% with MCF7 breast; 20.3% in the test with HCT-116 colon. Further, the growth was 31.4% in the test on HCC-2998 colon and 20.3% in the test with KM12 colon.
On to `Clc1ccc(/C=N\N=c2\scc(-c3ccc(Cl)cc3)n2/N=C/c2ccc(Cl)cc2)cc1`, for which the growth was 96.1% in the test on T-47D breast; 107% in the test on BT-549 breast; 103% with MDA-MB-435 melanoma; 99.9% in the test with SW-620 colon; 93.6% in the test with MCF7 breast; 90% in the test with HCT-116 colon. In addition, the growth in the test with HCC-2998 colon was 104%; with KM12 colon, 105%.
As for `Cc1cc(-c2ccc(N(C)C)cc2)c2sc(=O)[nH]c2n1`, the growth was 67.6% in the test with T-47D breast; 74.6% in the test on BT-549 breast; 4.12% (active) in the test with MDA-MB-435 melanoma; 38.3% with SW-620 colon; 28.4% in the test with MCF7 breast; 50.1% in the test on HCT-116 colon. Further, the figures for the growth in the test with HCC-2998 colon and with KM12 colon were 77.5% and 39%, respectively.
For `NS(=O)(=O)Oc1ccc(NC(=O)C23CC4CC(CC(C4)C2)C3)cc1Cl`, the growth is 75.4% in the test on T-47D breast; 99.3% with BT-549 breast; 99.5% in the test on MDA-MB-435 melanoma; 106% with SW-620 colon; 97.3% in the test with MCF7 breast; 107% in the test with HCT-116 colon. Also, the growth is 103% with HCC-2998 colon and 95.8% in the test on KM12 colon.
As to `CCN(CC)S(=O)(=O)c1ccc(O)c(NC(=O)c2[nH]c(C)c(C(C)=O)c2CCc2ccc(Cl)cc2)c1`, the growth is 13% in the test on T-47D breast; 40.5% with BT-549 breast; 43.4% with MDA-MB-435 melanoma; 61.5% in the test with SW-620 colon; 43.8% with MCF7 breast; 28.1% with HCT-116 colon. Besides, the growth in the test on HCC-2998 colon is 76.3%; with KM12 colon, 29.8%.
As to `O=S(=O)(NCCNc1cc(-c2c(-c3cccc(O)c3)nc3sccn23)ccn1)c1ccc(Br)cc1`, the growth in the test on T-47D breast was 23.8%; in the test on BT-549 breast, 55.2%; with MDA-MB-435 melanoma, 26.1%; in the test with SW-620 colon, 76.8%; with MCF7 breast, 37.4%; in the test with HCT-116 colon it was 47.9%. Moreover, the figures for the growth in the test with HCC-2998 colon and in the test with KM12 colon were 95.3% and 51.3%, respectively.
As for `O=C(CC12CC3CC(CC(C3)C1)C2)NCCOCCOCCOCCNC(=O)c1cc2c(o1)C(=O)c1ccccc1C2=O`, the growth with T-47D breast is 1.06% (active); in the test on BT-549 breast, -90.6% (active); with MDA-MB-435 melanoma it was -96.8% (active); in the test on SW-620 colon, -10.6% (active); in the test with MCF7 breast it was -67.2% (active); with HCT-116 colon, -19.6% (active). In addition, the growth in the test with HCC-2998 colon is -73.7% (active); in the test with KM12 colon, 2.29% (active).
`COc1ccc(-c2cc(-c3ccc(Nc4nc(Nc5ccccc5)nc(Nc5ccc(Cl)cc5)n4)cc3)nc(N)n2)cc1`: the growth with T-47D breast is 35.5%; with BT-549 breast, 82.1%; with MDA-MB-435 melanoma, 66.6%; in the test with SW-620 colon, 80%; in the test on MCF7 breast it was 22.6%; with HCT-116 colon, 38.1%. For the same molecule, the growth in the test with HCC-2998 colon was -7.72% (active); with KM12 colon it was 39.9%.
For `COc1cccc(/C=C2\COc3ccc(O)cc3C2=O)c1OC`, the growth with T-47D breast is 74.8%; in the test with BT-549 breast, 57.8%; in the test on MDA-MB-435 melanoma it was 19.7%; with SW-620 colon, 30.5%; with MCF7 breast, 12.2%; in the test with HCT-116 colon, 34.3%. Besides, the growth was 94.1% with HCC-2998 colon and 7.8% (active) in the test on KM12 colon.
Turning to `Nc1nc(N)c(-c2ccc(Cl)cc2)c(/C=C/c2ccc([N+](=O)[O-])cc2)n1`, the growth in the test on T-47D breast is 84.7%; in the test with BT-549 breast, 92.3%; in the test with MDA-MB-435 melanoma, 41.9%; in the test on SW-620 colon it was 26.4%; with MCF7 breast, 82.2%; with HCT-116 colon it was 48.9%. Moreover, the values for the growth with HCC-2998 colon and in the test on KM12 colon were 77.6% and 83.1%, respectively.
Turning to `CCCN1CCN(c2ccc3nc(-c4ccc5nc(-c6cc(OC)c(OC)c(OC)c6)[nH]c5c4)[nH]c3c2)CC1`, the growth is 65.9% in the test on T-47D breast; 83.2% in the test on BT-549 breast; 55.1% with MDA-MB-435 melanoma; 75.7% with SW-620 colon; 23.8% with MCF7 breast; 55.1% with HCT-116 colon. Also, the results for the growth with HCC-2998 colon and in the test on KM12 colon were 94.2% and 77%, respectively.
For `CCn1c(Sc2nnc(NC(C)=O)s2)nc2c1c(=O)n(C)c(=O)n2C`, the growth in the test with T-47D breast is 93%; with BT-549 breast, 92.8%; in the test on MDA-MB-435 melanoma, 98.1%; with SW-620 colon, 96.1%; with MCF7 breast, 94.8%; in the test on HCT-116 colon it was 97%. In addition, the growth was 92% in the test on HCC-2998 colon and 106% in the test with KM12 colon.
As for `Cc1c(C)c2c(c(C)c1NC(=O)/C=C\C(=O)O)CCC(C)(CCCC(C)CCCC(C)CCCC(C)C)O2` (stereo not drawn), the growth with T-47D breast is 54.5%; with BT-549 breast it was -58.5% (active); with MDA-MB-435 melanoma, 50.9%; with SW-620 colon, 30%; in the test with MCF7 breast it was 51.2%; in the test on HCT-116 colon it was 4.08% (active). Also, the figures for the growth with HCC-2998 colon and with KM12 colon were 79.8% and 29.2%, respectively.
Consider `Fc1ccc(Nc2ccc3cc(OCCCN4CCOCC4)ccc3n2)cc1F`, for which the growth in the test on T-47D breast is 43.5%; with BT-549 breast, 68.6%; with MDA-MB-435 melanoma, 59.9%; in the test on SW-620 colon, 10%; in the test on MCF7 breast, 55.7%; with HCT-116 colon, 47.7%. Also, the growth was 20% in the test on HCC-2998 colon and 21.3% with KM12 colon.
Consider `COc1ccc(O)c(-c2cc(-c3ccccc3)c(C#N)c(=O)[nH]2)c1`, for which the growth in the test on T-47D breast is 79.3%; with BT-549 breast, 70.6%; in the test with MDA-MB-435 melanoma, 102%; with SW-620 colon, 105%; in the test with MCF7 breast it was 87.5%; in the test on HCT-116 colon it was 89.7%. The results for the growth in the test with HCC-2998 colon and in the test with KM12 colon were 99.8% and 90.8%, respectively.
For the molecule `C[C@@H]1C(=O)N(C[C@H](Cc2ccccc2)N(Cc2ccccc2)Cc2ccccc2)[C@]1(Cc1ccccc1)C(=O)OC(C)(C)C`, the growth in the test on T-47D breast was 47.4%; with BT-549 breast, 85.7%; in the test on MDA-MB-435 melanoma it was 76.5%; in the test on SW-620 colon, 63.7%; with MCF7 breast it was 50.6%; in the test with HCT-116 colon it was 40.6%. Besides, the figures for the growth with HCC-2998 colon and in the test with KM12 colon were 84.5% and 62.4%, respectively.
